Hits are enriched below; roughly 8.9% of the tested compounds scored in any of these assays.
DRD3 agonist: agonists of human D3 dopamine receptor; P35462; D3R DiscoveRx beta-arrestin cells, luminescence, 90 min; max activation, %; actives 0.58% (n = 410,000); AID 652048; in the data active = max activation above about 30%; also: 0% is about no effect
Target sequence (P35462 whole entry, looked up): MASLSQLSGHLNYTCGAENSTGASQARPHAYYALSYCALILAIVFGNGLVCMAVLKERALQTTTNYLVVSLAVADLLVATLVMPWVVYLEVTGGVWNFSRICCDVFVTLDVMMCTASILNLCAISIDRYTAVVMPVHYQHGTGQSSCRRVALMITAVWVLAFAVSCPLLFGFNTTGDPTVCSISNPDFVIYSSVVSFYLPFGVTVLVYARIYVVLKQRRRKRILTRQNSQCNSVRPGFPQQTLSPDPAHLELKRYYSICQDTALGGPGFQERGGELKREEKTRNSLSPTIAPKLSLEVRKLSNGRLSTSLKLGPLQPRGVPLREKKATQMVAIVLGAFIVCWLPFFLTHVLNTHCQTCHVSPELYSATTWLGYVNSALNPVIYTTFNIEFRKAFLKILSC
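Cells at 1500/well, incubated overnight, then treated with pinned compounds (dopamine as control) for 90 min at 37 degrees C. DiscoveRx reagent added for 30 - 60 minutes at room temperature; luminescence read.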
DRD3 antagonist: antagonists of human D3 dopamine receptor. P35462. D3R cells, DiscoveRx beta-arrestin luminescence, antagonist mode; stronger effect = lower value. max response, negative = inhibition, %. actives 2.5% (n = 360,000). AID 652054; in the data active = max response below about -50%; inconclusive = no clear call, values can overlap the other calls; also: % is scaled to controls: 0 for no effect and ±100 for the full control effect
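Cells expressing the human receptor were seeded at 1500 cells/well, incubated overnight at 37 degrees C in 5% CO2, then exposed to library compounds with dopamine controls for 90 minutes at 37 degrees C before luminescent detection.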
SW480 rerep: DNA re-replication induction in SW480 cells; actives 1.8% (n = 340,000); Potency, µM (top dose mostly 46.1 µM), inactives show at the highest dose re-replication activation, actives largely listed as activators; SW480 DNA re-replication, Hoechst DNA content imaging, 48 h; also: potency is read from the fitted curve at half-maximal effect; % of control where 0% means no effect; nearly all actives have a fitted effect of over 55% in size
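Readout is total intensity of Hoechst-stained nuclei, excited at 405 nm and collected at 500-530 nm. Compound treatment lasted 48 hr at 37 C in 5% CO2 before staining.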
KB-V1 MDR tox: kills drug-selected multidrug resistant KB-V1 cells; actives 3.4% (n = 400,000); Potency, µM (titrated, usually from 46.1 µM), most hits filed as cytotoxic; KB-V1 MDR cells viability, CellTiter-Glo, 72 h; AID 1347076; also: potency is read from the fitted curve at half-maximal effect; % is scaled to controls: 0 for no effect and ±100 for the full control effect; nearly all actives have a fitted effect of over 60% in size
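KB-V1 MDR subline cells in DMEM (phenol-red free, 10% FBS) exposed to compounds in qHTS concentration series for 72 h at 37 degrees C. Viability read by CellTiter-Glo luminescence; concentration-effect curves fitted after normalization and correction.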
KB-3-1 cytotox: KB-3-1 parental cell cytotoxicity. KB-3-1 viability, CellTiter-Glo ATP luminescence, 72 h. Potency, µM (top dose mostly 46.1 µM), usual class: cytotoxic. actives 1.4% (n = 400,000). AID 1347075; also: potency is read from the fitted curve at half-maximal effect; % is scaled to controls: 0 for no effect and ±100 for the full control effect; nearly all actives have a fitted effect of over 60% in size
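Using CellTiter-Glo luminescence, growth of non-resistant KB-3-1 adenocarcinoma cells is assessed 72 h after pin-tool compound addition at 37 °C. Normalized responses across the concentration series yield fitted curves.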
MCF10A rereplic: inducers of DNA re-replication in MCF 10A breast cells; MCF 10A DNA re-replication, Hoechst nuclear intensity, 48 h; Potency, µM (series often up to 46.1 µM), without a hit: at the top dose activity, positive = re-replication, most hits filed as activators; actives 2.9% (n = 350,000); AID 624296; also: potency is read from the fitted curve at half-maximal effect; % of control where 0% means no effect; nearly all actives have a fitted effect of over 50% in size
Active calls of the source: *; i = inactive; ? = inconclusive; / = no result given; ! = not confirmed by another sample. Unless noted, calls follow the shape of the dose curve; as a rule, active = well fitted curve in the direction sought with a large enough effect; inconclusive = small, poorly fitted or top-dose-only effect, or another doubt; inactive = no such curve, though single readings can be large; an effect the other way counts as inactive or inconclusive.

SMILES	DRD3 agonist	DRD3 antagonist	SW480 rerep	KB-V1 MDR tox	KB-3-1 cytotox	MCF10A rereplic
Cc1noc(C)c1CSc1nnc(-c2cccnc2)n1C1CCCCC1C (stereo not drawn)	2.2	17.6	1.7%	23.1µM*	i	5.5%
Cc1cc(C)c2ccc(C(=O)O)nc2c1O	-6.5	-62.8*	-4.6%	i	?	-2.5%
CCOc1ccc(Cc2c(Cl)nc(SC)nc2N(C)C)cc1	2.4	18.4	?	11.6µM*	11.6µM*	9.2µM*
COc1ccc2cc(C3c4cc(OC)c(OC)cc4CCN3C(=O)c3ccco3)c(=O)[nH]c2c1 (stereo not drawn)	4.4	-12.3	0.5%	i	i	-0.7%
CC(C)CNc1nc2c(c(=O)n(C)c(=O)n2C)n1Cc1cccc(Br)c1	-4.5	-2.8	-0.8%	i	i	-16.1%
Cc1noc(C)c1CSc1nc2[nH]ncc2c(=O)n1-c1ccccc1	-1.9	0.0	?	?	?	1.26µM*
CN(C)c1ccc(-c2c(-c3ccc4c(c3)OCO4)noc2-c2ccsc2)cn1	-6.6	0.0	?	10.3µM*!	?	?
COc1cc(NC(=O)c2oc3ccccc3c2C)ccc1NC(=O)c1ccco1	6.1	45.0	1.2%	i	i	18.4µM*
Cc1ccc(NC(=O)CN2C(=O)COc3ccc(S(=O)(=O)N4CCCCCC4)cc32)cc1C	-5.8	/	/	/	/	/
Cc1ccccc1NC(=O)CSc1nc(Nc2ccccc2)nc(N2CCOCC2)n1	0.2	4.9	?	i	i	20.7%
CCCCS(=O)CC(O)COCC (stereo not drawn)	-13.9	-14.5	6.8%	i	i	-1.8%
O=C(Cc1ccccc1)NC(c1ccco1)c1cc(Cl)c2cccnc2c1O (stereo not drawn)	/	/	/	i	i	/
COc1ccc(S(=O)(=O)N2Cc3ccccc3CC2C(=O)Nc2nccs2)cc1 (stereo not drawn)	5.2	-15.7	-9.1%	20.6µM*	i	1.8%
CC(=O)Nc1ccc2nc(CN3CCC(CO)(CCc4ccccc4)CC3)ccc2c1	-9.5	11.3	0.2%	i	i	18.4µM*
COc1ccc(NC(=O)Nc2nnc(N(C)C3CCCCC3)s2)c(OC)c1	0.9	/	/	i	i	/
Cc1ccc(CN2CCC(CNC(=O)Nc3ccc(C)c(C)c3)C2)cc1 (stereo not drawn)	-20.5	/	/	i	i	/
CCOC(=O)C1CCN(C(=O)CSc2n[nH]c(-c3ccc(F)cc3)n2)CC1	-0.3	/	/	i	i	/
CCNC(=S)NNC(=O)c1cc(-c2cccc(OC)c2)nc2ccccc12	-1.1	6.7	-389.9%	i	i	-4.4%
CC(=O)Oc1ccc(C(=O)Nc2ccccc2C(=O)N2CCCCC2)cc1	-11.5	-57.4*	?	i	i	4.6%
COc1ccc(N2CCN(CCCNC(=O)C3CCCN(S(=O)(=O)c4cnc[nH]4)C3)CC2)cc1 (stereo not drawn)	4.0	17.6	?	i	i	1.7%
CCc1ccc(-c2cc(C(=O)N3N=C(C(F)F)CC3(O)C(F)F)c3ccccc3n2)cc1 (stereo not drawn)	4.5	-19.9	8.7%	18.4µM*	?	9.2µM*
CCOc1ccc(CCNC(=O)c2[nH]c(C)c(C(C)=O)c2C)cc1OCC	17.5	1.4	3.5%	18.4µM*	i	0.1%
CCOC(=S)SCC(=O)N1CCc2cc(OC)c(OC)cc2C1C1C(=O)CC(C)(C)CC1=O (stereo not drawn)	-2.1	-21.9	-6.6%	i	i	?
CC(=O)N1CCCc2cc(S(=O)(=O)N3CCN(C4CCCCC4)CC3)ccc21	-3.3	-55.7*	0.6%	i	i	3.8%
CCOc1ccc(C2c3c(-c4ccc(C)cc4)n[nH]c3C(=O)N2c2ccc(Cl)cc2)cc1 (stereo not drawn)	14.3	/	/	?	?	/
Cc1ccc2oc3c(c(=O)c2c1)C(c1ccccc1F)N(CCCN1CCOCC1)C3=O (stereo not drawn)	-22.0	/	/	i	i	/
Cc1ccc(-n2nc3c(c2NC(=O)c2cccs2)CS(=O)(=O)C3)cc1C	-13.4	-65.5*	-7.3%	i	i	-2.3%

Compound activity (PubChem BioAssay)
